GSH bead fluor – compound fluorescence on glutathione beads, profiling panel, artefact control, biophysical, 488/530 nm, flow cytometry; 190,000 tested, 0.25% active; GSH beads flow cytometry, compound fluorescence 488/530 nm; hits give high values; fluorescence (KMESF) at 10 µM; in the data active means fluorescence above about 89;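 further: glutathione beads carrying GST-tagged Bcl family fusion proteins plus one bare bead set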
RGS7-Gao reg – RGS7-Galphao binding modulators, primary screen, biochemical, multiplexed bead flow cytometry | actives lie on both sides | 220,000 tested, 0.35% active | Guanine nucleotide-binding protein G(o) subunit alpha (Homo sapiens), P09471 | binding response (% of control), % at 10 µM | AID 1439, 2008; in the data active means binding response below about 49% or above about 150%; inconclusive means no clear call, values can overlap the other calls; inactive means in between;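 further: fluorescent Galphao held in activated GDP-AlF4 state binding bead-coupled RGS7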
Target sequence (P09471 whole entry, looked up): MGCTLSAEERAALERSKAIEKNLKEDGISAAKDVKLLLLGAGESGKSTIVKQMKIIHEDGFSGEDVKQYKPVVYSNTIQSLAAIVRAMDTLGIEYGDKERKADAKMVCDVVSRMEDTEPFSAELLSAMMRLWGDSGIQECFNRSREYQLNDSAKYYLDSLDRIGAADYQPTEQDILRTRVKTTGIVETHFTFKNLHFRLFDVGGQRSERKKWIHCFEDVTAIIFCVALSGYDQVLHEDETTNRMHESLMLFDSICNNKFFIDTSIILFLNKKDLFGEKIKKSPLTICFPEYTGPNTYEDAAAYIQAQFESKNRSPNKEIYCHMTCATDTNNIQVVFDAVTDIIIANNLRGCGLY
RGS16-Gao – modulators of RGS16 binding to Galphao, primary screen, biochemical, human proteins, multiplexed bead flow cytometry. bead-based flow cytometry RGS16-Galphao binding, fluorescence; actives lie on both sides. 220,000 tested, 0.38% active. binding response (% of control), % at 10 µM. Regulator of G-protein signaling 16 (Homo sapiens) + Guanine nucleotide-binding protein …;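 further: Galphao activated by GDP with aluminum fluoride before binding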
Target sequence (O15492 whole entry, looked up): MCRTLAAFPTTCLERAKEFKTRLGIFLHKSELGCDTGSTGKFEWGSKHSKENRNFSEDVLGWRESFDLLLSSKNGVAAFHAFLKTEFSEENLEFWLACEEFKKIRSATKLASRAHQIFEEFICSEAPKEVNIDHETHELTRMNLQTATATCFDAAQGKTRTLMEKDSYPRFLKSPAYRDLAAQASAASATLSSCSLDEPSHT
Target sequence (P09471 whole entry, looked up): as the sequence (P09471 whole entry, looked up) above
RGS8-Gao reg – RGS8-Galphao binding modulators, primary screen, biochemical, multiplexed bead flow cytometry; Guanine nucleotide-binding protein G(o) subunit alpha (Homo sapiens), P09471; actives lie on both sides; response (percent of control binding), % at 10 µM; 220,000 tested, 0.34% active; AID 1423, 2008; in the data active means response below about 60% or above about 140%; inactive means in between;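 further: Galphao activated as the GDP aluminium fluoride complex binding bead-coupled RGS8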
RGS4-Gao reg – modulators of RGS4 binding to Galphao, primary screen, biochemical, multiplexed bead flow cytometry; Guanine nucleotide-binding protein G(o) subunit alpha (Homo sapiens), P09471; AID 1415, 2008; 220,000 tested, 0.33% active; actives lie on both sides; binding response (% of control), % at 10 µM; in the data active means binding response below about 49% or above about 150%; inactive means in between;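 further: fluorescent Galphao activated with aluminum fluoride binding bead-coupled RGS4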
Avidin fluor – green autofluorescence of compounds with avidin beads – biophysical, 488/530 nm, flow cytometry, artefact control, profiling panel; compound fluorescence 488/530 nm; hits give high values; fluorescence (KMESF) at 10 µM; 220,000 tested, 0.38% active; AID 1775, 2009; in the data active means fluorescence above about 47
RGS4-Gao HTS – modulators of RGS–Galpha-o binding, primary screen, biochemical, multiplexed beads, flow cytometry, RGS4/7/8/16/19; shares compounds with RGS16-Gao; multiplexed bead flow cytometry; RGS4–Galpha-o binding response, % at 10 µM; 1,600 tested, 99% active;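 further: fluorescently labeled Galpha-o bound to GDP with aluminium fluoride binding biotinylated RGS beads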
Biotin-avidin – disruption of biotin probe capture by avidin, counter-screen for RGS protein interaction modulators, biochemical, flow cytometry, bead-based; 1,700 tested, under 10 active; inhibition, % at 10 µM; shares compounds with RGS16-Gao; streptavidin beads, fluorescein-biotin binding;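 active means inhibition above 50%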;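 further: median green fluorescence of gated singlet beads compared with DMSO control wells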
RGS8-Gao single – RGS8-Galphao binding modulators, confirmation, biochemical, multiplexed bead flow cytometry, single concentration; 1,700 tested, 3% active; binding response (% of control), % at 10 µM; shares compounds with RGS16-Gao; bead-based flow cytometry RGS8-Galphao binding, fluorescence; actives lie on both sides; in the data active means binding response below about 72% or above about 130%; inactive means in between;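 further: Galphao activated as GDP AlF4 complex before binding bead RGS8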
RGS7-Gao confirm – RGS7-Galphao binding modulators, confirmation, biochemical, multiplexed bead flow cytometry, single concentration; shares compounds with RGS16-Gao; 1,700 tested, 7.8% active; bead-based flow cytometry RGS7-Galphao binding; actives lie on both sides; response (percent of control binding), % at 10 µM; AID 1837, 2009; in the data active means response below about 75% or above about 130%; inactive means in between;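 further: fluorescent Galphao activated with GDP and aluminum fluoride binding bead-coupled RGS7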
RGS16-Gao conf – modulators of RGS16-Galphao protein binding, confirmation, biochemical, single concentration, multiplexed bead flow cytometry; response (% of control binding), % at 10 µM; shares compounds with RGS16-Gao; AID 1838, 2009; 1,700 tested, 4% active; bead-based flow cytometry; actives lie on both sides; in the data active means response below about 74% or above about 130%; inactive means in between;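 further: Galphao activated as the GDP aluminium fluoride complex binding bead-coupled RGS16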
RGS4-Gao confirm – modulators of RGS4-Galphao protein binding, confirmation, biochemical, single concentration, multiplexed bead flow cytometry | 1,700 tested, 4% active | binding response (% of control), % at 10 µM | actives lie on both sides | shares compounds with RGS16-Gao; in the data active means binding response below about 74% or above about 130%; inactive means in between
RGS19-Gao conf – regulators of RGS19-Galphao binding, confirmation, biochemical, single point, multiplexed bead flow cytometry. 1,700 tested, 5% active. bead-based flow cytometry RGS19-Galphao binding; actives lie on both sides. shares compounds with RGS16-Gao. response (percent of control binding), % at 10 µM; in the data active means response below about 50% or above about 160%; inactive means in between
Hits are given with their value; - = inactive; ? = inconclusive; . = no result shown; [ ] = another dose, or the depositor's remark. The list is not random: actives were taken first. Their share in the collection is about 1.2%. Unless noted, how the calls were made is not given here.

SMILES	GSH bead fluor	RGS7-Gao reg	RGS16-Gao	RGS8-Gao reg	RGS4-Gao reg	Avidin fluor	RGS4-Gao HTS	Biotin-avidin	RGS8-Gao single	RGS7-Gao confirm	RGS16-Gao conf	RGS4-Gao confirm	RGS19-Gao conf
CC(=O)NNC(=O)CN1C(=O)CN=C(c2ccccc2)c2cc(Br)ccc21	-	-	-	-	-	-	.	.	.	.	.	.	.
CCn1c(O)c(C=NCCN2CCOCC2)c(=O)[nH]c1=S	.	?	-	-	-	-	.	.	.	.	.	.	.
CCC1(CC)C(=O)N(C)C(=O)NC1=NC	.	?	204[activator]	-	196[activator]	95	.	-	-	-	-	-	-
Cn1c(O)c(C(=Nc2ccc(F)cc2)c2ccccc2Cl)c(=O)n(C)c1=O	.	?	-	-	-	-	.	.	.	.	.	.	.
O=C(CN1CC=C(c2ccccc2)CC1)Nc1cc(Cl)ccc1Cl	-	-	-	-	-	-	.	.	.	.	.	.	.
CCOP(=S)(OCC)SCC(=O)NC(C)(CC)C(=O)O (stereo unspecified)	-	-	-105	-	-	-	74	-	-	-	-	-	-
N/C(=N\N=C\c1ccc(O)cc1O)N[N+](=O)[O-]	-	-	-23	-	-	-	84	-	-	-	-	-	-
C[C@@H]1CC2(CCCC[N+]2(C)C)C[C@H]1C	-	-	-	-	-	-	.	.	.	.	.	.	.
C=CCN1CC[C@]23c4c5ccc(O)c4O[C@H]2C(=O)CC[C@@]3(O)[C@H]1C5	-	34	-	57	48	-	.	-	-	-	-	-	-
CSc1ccc(C(=O)C2CCCN(CCCn3cccn3)C2)cc1 (stereo unspecified)	-	-	-	-	-	-	.	.	.	.	.	.	.
Cc1ccc(S(=O)(=O)N2CCCCC2)cc1NC(=O)CN1CC=C(c2ccccc2)CC1	-	-	-	142[activator]	-	-	118	-	-	-	-	-	-
COc1ccc(C=C2C(=O)N(C)C(=O)N(C)C2=O)cc1CSc1ccccn1	-	-	-	-	-	-	.	.	.	.	.	.	.
O=C(Cc1ccccc1)N1CCN(C/C=C/c2ccccc2)CC1	-	7.9	-0.6	29	-8.3	-	.	-	-	-	-	-	-
COc1cc(CC2(CCc3ccncc3)C(=O)N(C)C(=O)N(C)C2=O)cc(OC)c1OC	-	-	-	58	-	-	101	-	-	-	-	-	-
O=C(Nc1ccccc1)c1cc([N+](=O)[O-])ccc1N1CCNCC1	-	?	-	59	-	-	89	-	-	-	-	-	-
CCN1CCN(C(=O)COc2ccc(S(=O)(=O)N(C)Cc3ccccc3)cc2)CC1	-	-	24	-	-	-	82	-	-	-	-	-	-
COC(=O)c1ccc(C(C(=O)NC2CCCCC2)N(CCN2CCOCC2)C(=O)Cc2cccs2)cc1 (stereo unspecified)	-	-	-	-	-	-	.	.	.	.	.	.	.
COc1ccc(C=C2C(=O)N(C)C(=O)N(C)C2=O)cc1COc1ccc(NC(C)=O)cc1	.	?	-	-	-	-	.	-	-	-	-	-	-
COC(=O)C(O)(c1ccc(NC(=S)NC(=O)c2ccc(Cl)cc2Cl)cc1)C(F)(F)F (stereo unspecified)	-	-	-	-	-	-	.	.	.	.	.	.	.
CC[N+](CC)(CC)CC	.	?	-	-	-	-	.	.	.	.	.	.	.
COc1ccccc1/C=N/N=C(/N)N[N+](=O)[O-]	-	-	-	-	-	-	.	.	.	.	.	.	.
CCN1CCN(c2ccc([N+](=O)[O-])cc2C(=O)OC)CC1	-	-	-	-	-	-	.	.	.	.	.	.	.
COC(=O)C(O)(c1ccc(NC(=O)NC2CCCCC2)cc1)C(F)(F)F (stereo unspecified)	-	157[activator]	-	-	175[activator]	83	.	-	-	59	-	73	-
CN(C)C(=O)Oc1c(Cl)cc(Cl)c2ccccc12	-	-	-	-	-	-	.	.	.	.	.	.	.
c1cc(CCN2CCCC2)ccn1	.	?	-	-	-	-	.	.	.	.	.	.	.
SMILES	GSH bead fluor	RGS7-Gao reg	RGS16-Gao	RGS8-Gao reg	RGS4-Gao reg	Avidin fluor	RGS4-Gao HTS	Biotin-avidin	RGS8-Gao single	RGS7-Gao confirm	RGS16-Gao conf	RGS4-Gao confirm	RGS19-Gao conf
Cc1cc(OC(=O)N(C)C)n(-c2ccccc2)n1	.	?	-15	9.2	-23	-	.	-	-	-	-	-	-
Cc1nc2c(c(=O)[nH]1)C(c1ccccc1Cl)c1c(c3ccccc3oc1=O)O2 (stereo unspecified)	.	?	-	-	-	-	.	.	.	.	.	.	.
Cc1nnc2ccc(N3CCN(C)CC3)nn12	-	-	-	144[activator]	-	-	121	-	-	-	-	-	-
CC(C)CN(C(=O)CN1CC=C(c2ccccc2)CC1)c1c(N)n(CC(C)C)c(=O)[nH]c1=O	-	-	-	-	-	.	.	.	.	.	.	.	.
CCCCCCC[n+]1ccc(-c2cc[n+](CCCCCCC)cc2)cc1	-	-	13	-	-	-	115	-	-	-	-	-	-
CN(C)C(=O)Oc1ccc(Cl)c2cccnc12	-	-	-	57	-	-	75	-	-	-	-	-	-
O=[N+]([O-])c1cc(S(=O)(=O)c2ccc(O)c([N+](=O)[O-])c2)ccc1O	-	-	-	-	-	-	.	.	.	.	.	.	.
